From PubChem BioAssay (Tox21)
The source made the active and inactive calls. Where a call stands in place of a potency, no number is given. Calls come from the whole dose curve; as a rule, active = well fitted curve in the direction sought with a large enough effect in the repeat runs; inconclusive = weak or mixed curves; inactive = flat fitted curve, though single readings scatter. Non-standard residues stand in square brackets, D forms with d. Residues, ends and D or L forms follow the SMILES beside them. pGlu = O=C1CC[C@@H](C(=O)O)N1

Test: qHTS assay to test for compound auto fluorescence at 460 nm (blue) in HEK293 cells (AID 720678)
Conditions: blue autofluorescence 405/460 nm; series mostly up to 46 µM
Method in brief: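 Blue read-out at excitation 405 nm and emission 460 nm follows overnight compound exposure of HEK293 cells at 37C in 5% CO2. Activity is given as auto fluorescence equivalency to triamterene.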
In the case of `COc1cc2c(cc1OC)[C@@H](c1ccccc1)CN(C)CC2`, the Potency is reported as “inactive”.
In the case of `CCC(Cc1c(I)cc(I)c(O)c1I)C(=O)O` (centres undefined), the Potency is reported as “inactive”.
For `CC(=O)Oc1cccc(C(=O)O)c1OC(C)=O`, the Potency was “inactive”.
In the case of `O=C(NNCS(=O)(=O)O)c1ccncc1`, the Potency is reported as “inactive”.
For `CO/N=C(\C(=O)N[C@@H]1C(=O)N2C(C(=O)O)=C(CSC(=O)c3ccco3)CS[C@H]12)c1csc(N)n1`, the Potency was “inactive”.
With `O=c1[nH]cnc2[nH]cc(CN3CCCCC3)c12` the Potency was “inactive”.
In the case of `CO/N=C(\C(=O)N[C@@H]1C(=O)N2C(C(=O)OCOC(=O)C(C)(C)C)=C(/C=C\c3scnc3C)CS[C@H]12)c1csc(N)n1`, the Potency is reported as “inactive”.
In the case of `CCCC(=O)O[C@]1(C(=O)COC(C)=O)CC[C@H]2[C@@H]3C[C@H](F)C4=CC(=O)C=C[C@]4(C)[C@@]3(F)[C@@H](O)C[C@@]21C`, the Potency is reported as “inactive”.
In the case of `CCCc1ccc(C(=O)O)cc1`, the Potency is reported as “inactive”.
With `CC1(C)S[C@@H]2[C@H](NC(=O)C(C(=O)Oc3ccc4c(c3)CCC4)c3ccccc3)C(=O)N2[C@H]1C(=O)O` (some centres undefined) the Potency was “inactive”.
For `CO[C@@]1(NC(=O)C2SC(=C(C(N)=O)C(=O)O)S2)C(=O)N2C(C(=O)O)=C(CSc3nnnn3C)CS[C@@H]21` (some centres undefined), the Potency was “inactive”.
For `O=C1CCC(=O)N1CO`, the Potency was “inactive”.
In the case of `C[C@@H](O)[C@H]1C(=O)N2C(C(=O)[O-])=C(SC3Cn4cnc[n+]4C3)[C@H](C)[C@H]12` (some centres undefined), the Potency is reported as “inactive”.
For `CC(C)[C@@H]1CC[C@@H](C)C[C@H]1OC(=O)c1ccccc1O`, the Potency was “inactive”.
With `N#Cc1ccc2c(c1)N(CCCN1CCC(O)CC1)c1ccccc1S2` the Potency was “inactive”.
For `CO[C@H]1C[C@H](O[C@H]2[C@H](C)[C@@H](O[C@@H]3O[C@H](C)C[C@H](N(C)C)[C@H]3OC(C)=O)[C@@H](C)C[C@]3(CO3)C(=O)[C@H](C)[C@@H](OC(C)=O)[C@@H](C)[C@@H](C)OC(=O)[C@@H]2C)O[C@@H](C)[C@@H]1OC(C)=O`, the Potency was “inactive”.
For `C[C@]12CC[C@@H]3c4ccc(OS(=O)(=O)O)cc4CC[C@H]3[C@@H]1CCC2=O`, the Potency was “inactive”.
For `Nc1nc2c(c(=O)[nH]1)N(C=O)C(CNc1ccc(C(=O)N[C@@H](CCC(=O)O)C(=O)O)cc1)CN2` (some centres undefined), the Potency was “inactive”.
In the case of `C/C=C(/CC[C@@H](C)[C@H]1CC[C@H]2C3=CC[C@H]4[C@H](C)[C@@H](O)CC[C@]4(C)[C@H]3CC[C@]12C)C(C)C`, the Potency is reported as “inactive”.
With `OC[C@H]1O[C@@H](n2cnc3c2NC=NC[C@H]3O)C[C@@H]1O` the Potency was “inactive”.
With `O=C(O)c1nc(=O)[nH]c(=O)[nH]1` the Potency was “inactive”.
For `C=CCSSSCC=C`, the Potency was “inactive”.
In the case of `CS(=O)(=O)Nc1cc2occ(NC=O)c(=O)c2cc1Oc1ccccc1`, the Potency is reported as “inactive”.
In the case of `CC(C(=O)O)c1ccc(C2CCCCC2)c2ccccc12` (centres undefined), the Potency is reported as “inactive”.
With `CC[C@H](C)[C@H](NC(=O)[C@H](Cc1ccccc1)NC(=O)[C@H](C)NC(=O)[C@H](CC(=O)O)NC(=O)[C@H](CCCCN)NC(=O)[C@H](CO)NC(=O)[C@@H]1CCCN1C(=O)[C@@H]1CCC(=O)N1)C(=O)NCC(=O)N[C@@H](CC(C)C)C(=O)N[C@@H](CCSC)C(N)=O` ([pGlu]PSKDAFIGLM-NH2) the Potency was “inactive”.
With `Cc1cccc(C)c1NC(=O)NC1=CCCN1C` the Potency was “inactive”.
With `Cn1cc(NC(=O)c2cc(NC(=O)c3cc(NC=O)cn3C)cn2C)cc1C(=O)NCCC(=N)N` the Potency was “inactive”.
In the case of `CCCCCCCCCCCCCCCC(=O)O[C@@H]1[C@@H](O)[C@@H](O)[C@@H]([C@H](NC(=O)[C@@H]2C[C@@H](CCC)CN2C)[C@H](C)Cl)O[C@@H]1SC`, the Potency is reported as “inactive”.
In the case of `Cc1cccc(Nc2ncccc2C(=O)O)c1C`, the Potency is reported as “inactive”.
In the case of `NCCCNCCCCNC(=O)C(O)NC(=O)CCCCCCN=C(N)N` (centres undefined), the Potency is reported as “inactive”.
For `CC1(C)C2CC[C@]3(C)[C@H](C(=O)C=C4[C@@H]5C[C@@](C)(C(=O)O)CC[C@]5(C)CC[C@]43C)[C@@]2(C)CC[C@@H]1O[C@H]1O[C@H](C(=O)O)[C@@H](O)[C@H](O)[C@H]1O[C@@H]1O[C@H](C(=O)O)[C@@H](O)[C@H](O)[C@H]1O` (some centres undefined), the Potency was “inactive”.
In the case of `CN1c2c(nc(N)[nH]c2=O)NCC1CNc1ccc(C(=O)NC(CCC(=O)O)C(=O)O)cc1` (centres undefined), the Potency is reported as “inactive”.
For `Oc1cc(O)cc(O)c1`, the Potency was “inactive”.
With `NC(=O)OCC(O)COc1ccc(Cl)cc1` (centres undefined) the Potency was “inactive”.
For `O=C1NC(=O)[C@H]2[C@@H]1[C@@H]1C=C[C@H]2C1`, the Potency was “inactive”.
For `CC(C)[C@H](N)C(=O)OCC(CO)OCn1cnc2c(=O)[nH]c(N)nc21` (some centres undefined), the Potency was “inactive”.
For `Cc1ncc(C[n+]2csc(CCOP(=O)(O)OP(=O)(O)O)c2C)c(N)n1`, the Potency was “inactive”.
In the case of `NCCCC[C@H](N)C(=O)O`, the Potency is reported as “inactive”.
With `CNCC(O)c1ccc(OC(=O)C(C)(C)C)c(OC(=O)C(C)(C)C)c1` (centres undefined) the Potency was “inactive”.

Test: qHTS assay to test for compound auto fluorescence at 590 nm (red) in HEK293 cells (AID 720679)
Conditions: red autofluorescence 540/590 nm; series mostly up to 46 µM
Method in brief: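 Red channel, Ex/Em 540/590nm; signal expressed as equivalency to Rose Bengal sodium. HEK293, 2,000 cells/well, 10% dialyzed FBS; 23 nL compound pinned after 4-5 hr attachment; overnight 37C/5% CO2 before reading.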
For `COc1cc2c(cc1OC)[C@@H](c1ccccc1)CN(C)CC2`, the Potency was “inactive”.
With `CCC(Cc1c(I)cc(I)c(O)c1I)C(=O)O` (centres undefined) the Potency was “inactive”.
For `CC(=O)Oc1cccc(C(=O)O)c1OC(C)=O`, the Potency was “inactive”.
With `CO/N=C(\C(=O)N[C@@H]1C(=O)N2C(C(=O)O)=C(CSC(=O)c3ccco3)CS[C@H]12)c1csc(N)n1` the Potency was “inactive”.
In the case of `O=c1[nH]cnc2[nH]cc(CN3CCCCC3)c12`, the Potency is reported as “inactive”.
In the case of `CO/N=C(\C(=O)N[C@@H]1C(=O)N2C(C(=O)OCOC(=O)C(C)(C)C)=C(/C=C\c3scnc3C)CS[C@H]12)c1csc(N)n1`, the Potency is reported as “inactive”.
With `CCCC(=O)O[C@]1(C(=O)COC(C)=O)CC[C@H]2[C@@H]3C[C@H](F)C4=CC(=O)C=C[C@]4(C)[C@@]3(F)[C@@H](O)C[C@@]21C` the Potency was “inactive”.
For `CCCc1ccc(C(=O)O)cc1`, the Potency was “inactive”.
For `CC1(C)S[C@@H]2[C@H](NC(=O)C(C(=O)Oc3ccc4c(c3)CCC4)c3ccccc3)C(=O)N2[C@H]1C(=O)O` (some centres undefined), the Potency was “inactive”.
In the case of `CO[C@@]1(NC(=O)C2SC(=C(C(N)=O)C(=O)O)S2)C(=O)N2C(C(=O)O)=C(CSc3nnnn3C)CS[C@@H]21` (some centres undefined), the Potency is reported as “inactive”.
With `O=C1CCC(=O)N1CO` the Potency was “inactive”.
With `C[C@@H](O)[C@H]1C(=O)N2C(C(=O)[O-])=C(SC3Cn4cnc[n+]4C3)[C@H](C)[C@H]12` (some centres undefined) the Potency was “inactive”.
For `CC(C)[C@@H]1CC[C@@H](C)C[C@H]1OC(=O)c1ccccc1O`, the Potency was “inactive”.
For `N#Cc1ccc2c(c1)N(CCCN1CCC(O)CC1)c1ccccc1S2`, the Potency was “inactive”.
In the case of `CO[C@H]1C[C@H](O[C@H]2[C@H](C)[C@@H](O[C@@H]3O[C@H](C)C[C@H](N(C)C)[C@H]3OC(C)=O)[C@@H](C)C[C@]3(CO3)C(=O)[C@H](C)[C@@H](OC(C)=O)[C@@H](C)[C@@H](C)OC(=O)[C@@H]2C)O[C@@H](C)[C@@H]1OC(C)=O`, the Potency is reported as “inactive”.
For `C[C@]12CC[C@@H]3c4ccc(OS(=O)(=O)O)cc4CC[C@H]3[C@@H]1CCC2=O`, the Potency was “inactive”.
In the case of `Nc1nc2c(c(=O)[nH]1)N(C=O)C(CNc1ccc(C(=O)N[C@@H](CCC(=O)O)C(=O)O)cc1)CN2` (some centres undefined), the Potency is reported as “inactive”.
In the case of `C/C=C(/CC[C@@H](C)[C@H]1CC[C@H]2C3=CC[C@H]4[C@H](C)[C@@H](O)CC[C@]4(C)[C@H]3CC[C@]12C)C(C)C`, the Potency is reported as “inactive”.
For `OC[C@H]1O[C@@H](n2cnc3c2NC=NC[C@H]3O)C[C@@H]1O`, the Potency was “inactive”.
In the case of `O=C(O)c1nc(=O)[nH]c(=O)[nH]1`, the Potency is reported as “inactive”.
In the case of `C=CCSSSCC=C`, the Potency is reported as “inactive”.
In the case of `CC(C(=O)O)c1ccc(C2CCCCC2)c2ccccc12` (centres undefined), the Potency is reported as “inactive”.
For `CC[C@H](C)[C@H](NC(=O)[C@H](Cc1ccccc1)NC(=O)[C@H](C)NC(=O)[C@H](CC(=O)O)NC(=O)[C@H](CCCCN)NC(=O)[C@H](CO)NC(=O)[C@@H]1CCCN1C(=O)[C@@H]1CCC(=O)N1)C(=O)NCC(=O)N[C@@H](CC(C)C)C(=O)N[C@@H](CCSC)C(N)=O` ([pGlu]PSKDAFIGLM-NH2), the Potency was “inactive”.
For `Cn1cc(NC(=O)c2cc(NC(=O)c3cc(NC=O)cn3C)cn2C)cc1C(=O)NCCC(=N)N`, the Potency was “inactive”.
With `CCCCCCCCCCCCCCCC(=O)O[C@@H]1[C@@H](O)[C@@H](O)[C@@H]([C@H](NC(=O)[C@@H]2C[C@@H](CCC)CN2C)[C@H](C)Cl)O[C@@H]1SC` the Potency was “inactive”.
For `Cc1cccc(Nc2ncccc2C(=O)O)c1C`, the Potency was “inactive”.
In the case of `NCCCNCCCCNC(=O)C(O)NC(=O)CCCCCCN=C(N)N` (centres undefined), the Potency is reported as “inactive”.
For `CC1(C)C2CC[C@]3(C)[C@H](C(=O)C=C4[C@@H]5C[C@@](C)(C(=O)O)CC[C@]5(C)CC[C@]43C)[C@@]2(C)CC[C@@H]1O[C@H]1O[C@H](C(=O)O)[C@@H](O)[C@H](O)[C@H]1O[C@@H]1O[C@H](C(=O)O)[C@@H](O)[C@H](O)[C@H]1O` (some centres undefined), the Potency was “inactive”.
For `CN1c2c(nc(N)[nH]c2=O)NCC1CNc1ccc(C(=O)NC(CCC(=O)O)C(=O)O)cc1` (centres undefined), the Potency was “inactive”.
In the case of `Oc1cc(O)cc(O)c1`, the Potency is reported as “inactive”.
With `NC(=O)OCC(O)COc1ccc(Cl)cc1` (centres undefined) the Potency was “inactive”.
With `O=C1NC(=O)[C@H]2[C@@H]1[C@@H]1C=C[C@H]2C1` the Potency was “inactive”.
For `Cc1ncc(C[n+]2csc(CCOP(=O)(O)OP(=O)(O)O)c2C)c(N)n1`, the Potency was “inactive”.
With `NCCCC[C@H](N)C(=O)O` the Potency was “inactive”.
In the case of `CNCC(O)c1ccc(OC(=O)C(C)(C)C)c(OC(=O)C(C)(C)C)c1` (centres undefined), the Potency is reported as “inactive”.
